From PubChem BioAssay (NCATS)
Records with an inconclusive call do not appear. Active and inactive are the calls of the source. Calls follow the shape of the dose curve; as a rule, active = well fitted inhibition curve with a large enough effect; inconclusive = small, poorly fitted or top-dose-only effect; inactive = flat fitted curve, though single readings scatter.

Assay: P-glycoprotein substrates identified in KB-8-5-11 adenocarcinoma cell line, qHTS therapeutic library screen (AID 1346987); also: nearly all actives have a fitted effect of over 65% in size
Conditions: KB-8-5-11 (P-gp overexpressing) viability, CellTiter-Glo, 72 h; series mostly up to 44.5 µM; activity change, negative = cytotoxicity: at the top concentration
Method in brief: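 Luminescence from CellTiter-Glo, read 5 min after addition, quantified survival of KB-8-5-11 (P-gp-overexpressing) cells exposed to compounds for 72 h. AC50 was derived from concentration-response curves.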
% is scaled to controls: 0 for no effect and ±100 for the full control effect; potency is read from the fitted curve at half-maximal effect.

Compound	activity change, negative = cytotoxicity	Potency	outcome
CCC1(CC)C(=O)NC(=O)N(C)C1=O	-10.1% (inactive)	–	–
C/C(=C\c1csc(C)n1)[C@@H]1C[C@@H]2O[C@]2(C)CCC[C@H](C)[C@H](O)[C@@H](C)C(=O)C(C)(C)[C@@H](O)CC(=O)O1	–	36.6 nM (active)	–
CC1(C)S[C@@H]2[C@H](N)C(=O)N2[C@H]1C(=O)O	-1.5% [at 17.3 µM] (inactive)	–	–
CC(=O)O[C@H]1CC[C@@]2(C)C(=CC[C@@H]3[C@@H]2CC[C@]2(C)C(=O)CC[C@@H]32)C1	-6.94% [at 17.3 µM] (inactive)	–	–
CN1C(=O)c2ccccc2NC(=O)C1Cc1ccccc1 (centres undefined)	2.5% (inactive)	–	–
CC(C)Nc1ccc(Nc2ccccc2)cc1	–	20600 nM (active)	–
CCOC(=O)/C=C(C)/C=C/C[C@@H](C)CCCC(C)C	-4.36% (inactive)	–	–
O=C1CN(O)C(c2ccccc2)=c2cc(Cl)ccc2=N1	18.1% (inactive)	–	–
CCNC(C)Cc1cccc(C(F)(F)F)c1 (centres undefined)	-4.34% (inactive)	–	–
ClCC1CO1 (centres undefined)	-1.3% (inactive)	–	–
CCC1(c2ccccc2)C(=O)NC(=O)N(C(=O)c2ccccc2)C1=O (centres undefined)	-14.3% (inactive)	–	–
CCON=O	-21.4% (inactive)	–	–
COC1CC(OC2CCC3(C)C(=CCC4C3CCC3(C)C(C(C)OC5OC(COC6OC(CO)C(O)C(O)C6O)C(O)C(O)C5O)CCC43O)C2)OC(C)C1OC1OC(C)C(O)C(OC)C1O (centres undefined)	–	–	inactive [at 9.29 µM]
NCC(O)c1cccc(O)c1 (centres undefined)	-2.67% (inactive)	–	–
Cc1cc(C(=O)CN2CCCC2)c(C)n1-c1ccc(F)cc1	–	inactive	–
CN1C(=O)c2ccccc2NC(=O)[C@]12O[C@@H]2c1ccccc1	-7.58% (inactive)	–	–
CCCCC[C@@H](O)C1C(=O)OC(C)[C@H](O)/C=C/C=C/C=C/C=C/C=C(\C)C(O)C(O)C(O)C[C@H](O)C[C@H](O)C[C@H](O)C[C@H](O)C[C@@H]1O (some centres undefined)	–	inactive	–
CO[C@H]1[C@H](O)[C@H](O[C@H]2CC[C@]3(C)C4CC[C@]5(C)[C@H](C6=CC(=O)OC6)CC[C@]5(O)C4CC[C@@H]3C2)O[C@@H](C)[C@@H]1O (some centres undefined)	–	56.3 nM (active)	–
CCC/C=C/C=C/C(=O)O[C@H]1/C(=C/C(=O)OC)C[C@H]2C[C@H]([C@@H](C)O)OC(=O)C[C@H](O)C[C@@H]3C[C@H](OC(C)=O)C(C)(C)[C@](O)(C[C@@H]4C/C(=C/C(=O)OC)C[C@H](/C=C/C(C)(C)[C@]1(O)O2)O4)O3	-3.26% (inactive)	–	–
Clc1ccccc1Cl	-4.71% (inactive)	–	–

Compound	activity change, negative = cytotoxicity	Potency	outcome
[2H]C([2H])([2H])[C@H](N)Cc1ccccc1	13.1% (inactive)	–	–
CN1c2ccccc2C(NCCCCCCC(=O)O)c2ccc(Cl)cc2S1(=O)=O (centres undefined)	0.529% (inactive)	–	–
CCc1c(C(=O)C(N)=O)c2c(OCC(=O)OC)cccc2n1Cc1ccccc1	-1.83% (inactive)	–	–
CC1=CC2/C=C(\C)CCC(O)C3OC(C)(C)OC3CC(=O)OC23C(=O)NC(CC(C)C)C3C1C (centres undefined)	-2.51% [at 17.3 µM] (inactive)	–	–
CC[C@H]1[C@@H]2C[C@H]3[C@@H]4N(C)c5ccccc5[C@]45C[C@@H](C2[C@H]5O)N3[C@@H]1O (some centres undefined)	-12.7% [at 17.3 µM] (inactive)	–	–
COc1cc2c(cc1OC)[C@@]13CCN4CC5=CCO[C@H]6CC(=O)N2[C@H]1[C@H]6[C@H]5C[C@H]43	–	inactive	–
Cc1cccc(C(C)c2cnc[nH]2)c1C (centres undefined)	9.02% (inactive)	–	–
C[C@H]1C(=O)O[C@H]2[C@H](O)[C@]34C5OC(=O)[C@]3(O[C@@H]3OC(=O)[C@H](O)C34[C@H](C(C)(C)C)[C@H]5O)C12O (some centres undefined)	–	–	inactive [at 17.3 µM]
Cc1cccc(NC(=O)N[C@@H]2N=C(c3ccccc3)c3ccccc3N(C)C2=O)c1	-6.54% (inactive)	–	–
O=C(O)C(Cl)(Cl)Cl	2.1% (inactive)	–	–
C[C@@]1(C(=O)O)CC[C@]2(C)CC[C@]3(C)C4=CC(=O)c5cc(O)c(O)cc5[C@]4(C)CC[C@@]3(C)[C@@H]2C1	–	–	inactive [at 17.3 µM]
CCC1(c2ccccc2)C(=O)NC(=O)N(C)C1=O (centres undefined)	2.89% (inactive)	–	–
COC1C(O)C(C)OC(OC2C(CO)O[C@@H](O[C@@H]3CC4CCC5C(CC[C@]6(C)[C@@H](C7=CC(=O)OC7)CC[C@]56O)[C@@]4(C)[C@H](O)C3)C(O)C2O)C1O (some centres undefined)	–	544 nM (active)	–
C[C@H]1CC[C@]2(NC1)O[C@H]1C[C@H]3[C@@H]4CC[C@H]5C[C@@H](O)CC[C@]5(C)[C@H]4CC[C@]3(C)[C@H]1[C@@H]2C	-1.36% (inactive)	–	–
ClC(Cl)(Cl)Cl	-0.758% (inactive)	–	–
Clc1ccc(C2(Cn3cncn3)OCCO2)c(Cl)c1	-1.18% (inactive)	–	–
OC[C@@H](O)[C@H]1O[C@@H]2O[C@@H](C(Cl)(Cl)Cl)O[C@@H]2[C@H]1O	-16% (inactive)	–	–
c1csc(C2(N3CCCCC3)CCCCC2)c1	-3.63% (inactive)	–	–
[Cl-].[Cl-].[Hg+2]	–	3660 nM (active)	–
